Compound activity: PubChem, The Scripps Research Institute Molecular Screening Center
LYPLA1 counter: LYPLA1 inhibitors, primary screen, counter-screen for PME1 inhibitor project, biochemical, fluorescence polarization, FP-Rh probe ABPP. recombinant LYPLA1. Acyl-protein thioesterase 1 (Homo sapiens), O75608. hit rate 0.16% among 320,000. AID 2174, 2009. inhibition, % at 5.9 µM;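 active = inhibition above the mean of all tested compounds plus 3 SD, set per campaign, cut at about 14% in these data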;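 note: inhibitors block serine hydrolase probe labeling of LYPLA1 so polarization falls; 0% = enzyme with DMSO and 100% = wells lacking LYPLA1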
Target sequence (O75608 whole entry, looked up): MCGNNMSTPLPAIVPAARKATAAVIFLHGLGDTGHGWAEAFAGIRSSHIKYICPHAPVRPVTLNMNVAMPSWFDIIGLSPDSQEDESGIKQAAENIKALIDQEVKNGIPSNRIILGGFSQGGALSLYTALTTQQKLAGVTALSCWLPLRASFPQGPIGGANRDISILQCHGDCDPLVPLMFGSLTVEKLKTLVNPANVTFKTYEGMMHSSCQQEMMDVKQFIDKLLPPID
LYPLA2 inh: LYPLA2 inhibitors, primary screen, counter-screen for PME1 inhibitor project, biochemical, fluorescence polarization, FP-Rh probe ABPP; Acyl-protein thioesterase 2 (Homo sapiens), O95372; recombinant LYPLA2; inhibition, % at 5.9 µM; hit rate 0.38% among 320,000; AID 2177, 2009;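 active = inhibition above the screen-wide mean plus 3 SD, limit set per campaign, cut at about 26% in these data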;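 note: 0% = LYPLA2 with DMSO and 100% = wells lacking LYPLA2 enzyme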
Target sequence (O95372 whole entry, looked up): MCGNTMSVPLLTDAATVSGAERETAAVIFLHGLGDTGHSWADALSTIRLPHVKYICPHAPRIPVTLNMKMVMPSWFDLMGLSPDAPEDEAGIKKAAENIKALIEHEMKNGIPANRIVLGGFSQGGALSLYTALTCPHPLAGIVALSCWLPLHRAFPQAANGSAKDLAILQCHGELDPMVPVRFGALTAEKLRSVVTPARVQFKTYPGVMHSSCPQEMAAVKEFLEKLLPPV
PME-1 inh: PME-1 inhibitors via competitive probe labeling, primary screen, biochemical, fluorescence polarization, FP-Rh probe, HTS. Protein phosphatase methylesterase 1 (Homo sapiens), Q9Y570. recombinant PME-1. inhibition, % at 5.9 µM. hit rate 0.53% among 320,000. AID 2130, 2009;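 active = inhibition above the campaign mean of all compounds plus 3 SD, cut at about 26% in these data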;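 note: competitive labeling of PME-1 active site by serine hydrolase directed probe; 0% = PME-1 with DMSO and 100% = wells lacking PME-1 enzyme; inhibitors block probe labeling so polarization falls and inhibition rises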
GSTO1 inh: inhibitors of recombinant GSTO1, primary screen, counter-screen for RBBP9 inhibitor project, biochemical, fluorescence polarization. activity-based probe fluorescence polarization. AID 1974, 2009. inhibition, % at 5.96 µM. Glutathione S-transferase omega-1 (Homo sapiens), P78417. hit rate 1.1% among 300,000;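 active = inhibition above the campaign mean inhibition plus 3 SD, cut at about 35% in these data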;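 note: 0% = GSTO1-1 with DMSO and 100% = wells lacking GSTO1-1 enzyme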
Target sequence (P78417 whole entry, looked up): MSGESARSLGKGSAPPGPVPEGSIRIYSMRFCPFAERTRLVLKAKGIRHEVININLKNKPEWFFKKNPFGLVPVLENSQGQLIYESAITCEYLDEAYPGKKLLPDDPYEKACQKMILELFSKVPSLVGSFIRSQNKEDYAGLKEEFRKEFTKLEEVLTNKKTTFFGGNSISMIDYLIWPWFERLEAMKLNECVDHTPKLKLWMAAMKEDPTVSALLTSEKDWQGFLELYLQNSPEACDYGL
PAD4 FP inh: human PAD4 inhibitors, primary screen, biochemical, fluorescence polarization, 1536-well format. hit rate 0.41% among 330,000. Protein-arginine deiminase type-4 (Homo sapiens), Q9UM07. inhibition, % at 6.36 µM. recombinant PAD4, RCA probe fluorescence polarization;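 active = percent inhibition above a cutoff equal to the mean of all tested compounds plus 3 SD, cut at about 15% in these data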;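 note: 0% = PAD4 with RCA probe and DMSO and 100% = probe without PAD4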
Fam108B counter: mouse Fam108B serine hydrolase inhibitors, primary screen, counter-screen for RBBP9 inhibitor project, biochemical, fluorescence polarization; inhibition, % at 9.51 µM; recombinant Fam108B, FP-Rh probe fluorescence polarization; hit rate 0.33% among 300,000; AID 1947, 2009;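 active = inhibition above the screen mean inhibition plus 3 SD, computed separately per campaign, cut at about 18% in these data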;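 note: inhibitors lower polarization as less probe binds the enzyme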
Fam108b confirm: mouse Fam108b serine hydrolase inhibitors, confirmation, counter-screen for RBBP9 inhibitor project, biochemical, fluorescence polarization, triplicate. AID 1978, 2009. hit rate 44% among 930. shares compounds with Fam108B counter. recombinant Fam108b, FP-Rh probe fluorescence polarization. inhibition, % at 9.51 µM;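 active = inhibition above a limit from the primary screen, the mean over all compounds plus 3 SD, cut at about 19% in these data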;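 note: 0% = median of active Fam108b wells and 100% = catalytically dead S170A mutant; inhibitors free the probe so polarization falls as inhibition rises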
Fam108b ABPP HTS: inhibition of mouse Fam108b by HTS hits, late-stage follow-up, biochemical, gel-based ABPP, soluble recombinant form | inhibition, % at 20 µM | fluorophosphonate probe | hit rate 44% among 260 | shares compounds with Fam108B counter; in the data active = inhibition above about 40%
* = called active by the depositor; nt = not tested or not shown. A selection: hits, their analogues and other compounds. The true share with any hit is near 1.8%.

SMILES | LYPLA1 counter | LYPLA2 inh | PME-1 inh | GSTO1 inh | PAD4 FP inh | Fam108B counter | others
COc1cc(OC)c(NC(=O)C2CCCO2)cc1Cl (stereo not drawn) | -1 | -4 | 7 | 2 | -3 | 18* | Fam108b confirm=-3
CCc1c(C)sc(NC(=O)CN2CCN(C(=O)c3ccco3)CC2)c1C(=O)OC | 0 | 6 | 6 | 18 | -7 | -2
O=c1[nH]n(-c2cccc3cccnc23)c(=O)c2ccccc12 | 2 | 5 | 5 | 16 | -3 | -1
Cc1cc(C(C#N)c2ccc(Cl)cc2)c(Cl)cc1NC(=O)c1cc(I)cc(I)c1O (stereo not drawn) | -12 | -1 | 40* | -5 | -3 | 25* | Fam108b confirm=42*;Fam108b ABPP HTS=45*
Cc1cc(N/N=C/c2ccc(O)cc2O)nc(-c2ccccc2O)n1 | -14 | 3 | 65* | 7 | 9 | 34* | Fam108b confirm=14
CC(=O)c1cccc(NC(=O)CSc2nnc(C(C)N(C)C)n2Cc2ccccc2)c1 (stereo not drawn) | -5 | -2 | 1 | -7 | -3 | 0
c1ccc(-c2nc3ccccc3[nH]2)cc1 | 2 | 7 | -3 | 5 | 0 | 5
CC(C)C(=O)N1CCC(n2nccc2NC(=O)CCc2ccccc2)CC1 | -3 | 5 | -1 | 4 | -6 | 0
CCOC(=O)c1ccc(N(C(=O)CNC(=O)c2ccco2)C(C(=O)NCC2CCCO2)c2ccc(OC)c(OC)c2)cc1 (stereo not drawn) | 6 | 5 | 0 | 1 | 1 | 1
Cc1c(Cl)cccc1N/C(=N/S(=O)(=O)c1cccs1)c1ccccc1 | -1 | 1 | 0 | 6 | -2 | -4
COc1ccc(S(=O)(=O)Nc2cccc3c2O[C@H](CN(C)C(=O)NC(C)C)[C@@H](C)CN([C@H](C)CO)C3=O)cc1 | nt | nt | nt | nt | -7 | nt
Cc1cc(/C=C(/C#N)c2nc3ccccc3[nH]2)c(C)n1-c1cccc([N+](=O)[O-])c1 | -22 | -16 | 7 | 9 | -4 | 25* | Fam108b confirm=-11
O=C1c2ccccc2C(=O)c2c([N+](=O)[O-])ccc(O)c21 | 8 | 10 | 29* | 11 | 14 | 31* | Fam108b confirm=36*;Fam108b ABPP HTS=30
O=[N+]([O-])c1cccc2ccc(/C=C/c3ccc(Cl)cc3)nc12 | -2 | -2 | -6 | -7 | 2 | 3
On1onc2c3cc(-c4ccccc4)nc3ccc21 | -7 | 3 | 45* | 6 | 1 | 27* | Fam108b confirm=21*
COc1ccc(CCNC(=O)COC(=O)CCC(=O)c2ccc(F)cc2)cc1 | -2 | 1 | -3 | 6 | 2 | -1
COc1cccc(CNCCO)c1OCc1ccc(Cl)cc1 | -4 | -1 | 1 | 9 | 2 | 2
Cc1nn2c3c(cnc2c1-c1ccc(Cl)cc1)C(=O)CC(c1ccco1)C3 (stereo not drawn) | -3 | 1 | 0 | 3 | -4 | 0
CCOC(=O)CSc1nc2c(sc(=S)n2-c2ccccc2OC)c(=O)n1Cc1ccco1 | -3 | -4 | 26 | -1 | -4 | 19* | Fam108b confirm=7
COc1cc(OC)cc(C(=O)N[C@H](C(=O)Nc2cccc(S(=O)(=O)N3CCCC3)c2)C(C)C)c1 | -3 | -6 | 2 | -1 | 2 | 2
CC1=NN(c2ccccc2)C(=O)/C1=C/c1c(O)n(-c2ccc(F)cc2)[nH]c1=O | 0 | 5 | 51* | 12 | -1 | 46* | Fam108b confirm=51*;Fam108b ABPP HTS=5
COc1ccc(C2C3=C(CCCC3=O)NC3=C2C(=O)c2ccccc23)cc1 (stereo not drawn) | 0 | 4 | 10 | 2 | -3 | 20* | Fam108b confirm=26*
Nc1nonc1N/N=C/c1c(O)ccc2ccccc12 | -29 | -39 | 30* | -21 | 1 | 24* | Fam108b confirm=6
CC(=O)NC1=NN(C(C)=O)C(C)(c2ccco2)S1 (stereo not drawn) | -1 | -7 | 4 | -7 | -8 | 22* | Fam108b confirm=3
O=C(N/N=C/c1ccc(O)cc1O)c1ccc(CN2C(=O)c3cccc4cccc2c34)cc1 | -38 | -51 | -36 | -48 | -8 | 38* | Fam108b confirm=28*
SMILES | LYPLA1 counter | LYPLA2 inh | PME-1 inh | GSTO1 inh | PAD4 FP inh | Fam108B counter | others
COC(=O)c1ccc(N=CC2=C(O)CC(c3ccccc3)CC2=O)cc1 (stereo not drawn) | -1 | 1 | 1 | 7 | 1 | 4
O=C(NCC(c1ccco1)N1CCc2ccccc2C1)C(=O)Nc1ccccc1 (stereo not drawn) | -1 | -4 | -2 | -6 | 0 | 1
Nc1nn(-c2ccccc2)c(N)c1N=Nc1ccccc1F | 1 | -2 | 7 | -2 | -1 | 4
O=[N+]([O-])c1cnccc1Nc1cccc(F)c1 | 0 | -4 | -8 | 8 | -2 | -3
COc1ccc(Nc2ncnc3sc(-c4ccccc4)cc23)cc1OC | 2 | -6 | 39* | 0 | 2 | 54* | Fam108b confirm=-12
CCOC(=O)c1c(C)[nH]c(C(=O)COC(=O)CCNS(=O)(=O)c2ccc(NC(C)=O)cc2)c1C | nt | nt | nt | nt | -5 | nt
Cc1ccc(C)n1-c1cccc(C(=O)O)c1 | -3 | 1 | -27 | 53* | 7 | 35* | Fam108b confirm=43*;Fam108b ABPP HTS=0
Cc1nn(-c2ccccc2)c2c1C(c1cccs1)C(C#N)=C(N)O2 (stereo not drawn) | -4 | -2 | 2 | 16 | 6 | 0
O=C(O)CCN1C(=O)/C(=C\c2cccc(OCC(=O)Nc3ccc(Cl)cc3)c2)SC1=S | -9 | 1 | 11 | -66 | -12 | -9
O=[N+]([O-])c1cccc(N/N=C/c2cccc(O)c2O)c1 | -8 | -3 | 41* | 35* | -1 | 26* | Fam108b confirm=11
CC(C)Nc1nnc(SCC(=O)Nc2ccc3c(c2)C(=O)c2ccccc2C3=O)s1 | -7 | 22 | 57* | 3 | -6 | 30* | Fam108b confirm=12
Cc1ccc(S(=O)(=O)c2ccc(Cl)cc2)cc1S(N)(=O)=O | -3 | -2 | 4 | 1 | -5 | -2
O=C1Nc2cc(S(=O)(=O)N3CCCC3)ccc2N2CCCC12 (stereo not drawn) | -3 | -1 | -3 | -2 | -8 | -1
O=[N+]([O-])c1cc(/C=N\Nc2nc(-c3ccccc3)cs2)ccc1O | 1 | 2 | 23 | 63* | -1 | 25* | Fam108b confirm=25*
COC(=O)CC1C(=O)NCCN1C(=O)CSc1nnnn1-c1ccc(OC)cc1 (stereo not drawn) | 3 | 0 | 3 | 7 | 2 | 2
Oc1oc(-c2ccccc2Br)nc1C=Nc1ccccn1 | nt | nt | nt | nt | nt | nt | Fam108b ABPP HTS=90*
